Entries with a potency or affinity are not part of this list. Activity calls are given as the source filed them.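 How the source made its calls: active means fitted half-maximal dose no more than twice the top valid tested dose, for compounds that lower signal; inconclusive means fit invalid, or curve flat with activity between -70 and -30; inactive means potency past limit, curve flat within ±30, or signal increasing.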
The compounds below were run against NAD-dependent protein deacylase sirtuin-5, mitochondrial (Homo sapiens) (UniProt Q9NXA8) (assay: SIRT5 deacylase inhibitors, dose response, biochemical, fluorescence imaging, cherry-pick, set 6 (AID 720597;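 further: lower AMC signal can also come from blocking the trypsin step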)). Details: Purified SirT5, succinyl-peptide-AMC/trypsin fluorescence; series mostly up to 15 µM.
NAD-dependent protein deacylase sirtuin-5, mitochondrial (Homo sapiens), sequence (Q9NXA8 whole entry, looked up): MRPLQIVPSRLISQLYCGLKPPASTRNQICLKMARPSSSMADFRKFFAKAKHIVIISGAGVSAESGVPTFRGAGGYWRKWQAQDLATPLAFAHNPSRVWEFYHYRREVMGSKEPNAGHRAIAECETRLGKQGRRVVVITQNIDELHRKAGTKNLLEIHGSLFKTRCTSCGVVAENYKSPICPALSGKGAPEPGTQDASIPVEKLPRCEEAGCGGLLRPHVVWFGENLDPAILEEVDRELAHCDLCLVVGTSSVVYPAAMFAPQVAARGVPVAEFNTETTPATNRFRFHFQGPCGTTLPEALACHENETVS

outcome, inactive:
CN(C)C(=O)c1cccc(-c2ccc([C@H]3[C@@H](CO)N4CCCCN(S(C)(=O)=O)C[C@H]34)cc2)c1, C[C@@H]1CN([C@@H](C)CO)S(=O)(=O)c2ccc(C3=CCCCC3)cc2O[C@@H]1CN(C)S(=O)(=O)c1ccc(F)cc1, C[C@H](CO)N1C[C@H](C)[C@@H](CN(C)Cc2ccc(C(F)(F)F)cc2)Oc2ccc(NS(=O)(=O)c3ccc(F)cc3)cc2CC1=O, C[C@@H]1CN([C@@H](C)CO)S(=O)(=O)c2ccc(/C=C/c3ccccc3)cc2O[C@@H]1CN(C)C(=O)NC1CCCC1, COc1cccc(-c2ccc3c(c2)[C@@H]2[C@@H](CCN2C(=O)c2ccccc2F)[C@H](CO)N3C)c1, CCNC(=O)C[C@H]1CC[C@@H]2[C@H](COC[C@H](O)CN2C(=O)Nc2ccc(C(F)(F)F)cc2)O1, O=C(CCN1CCCCC1)N[C@H]1CC[C@H](CC(=O)N2CCC(Cc3ccccc3)CC2)O[C@H]1CO, Cc1ccc(S(=O)(=O)N(C)C[C@H]2Oc3ccc(NC(=O)Nc4cccc5ccccc45)cc3CC(=O)N([C@@H](C)CO)C[C@H]2C)cc1, C[C@@H]1CN([C@H](C)CO)C(=O)c2cccc(NC(=O)CCCCCC(=O)Nc3ccccc3N)c2O[C@H]1CN(C)Cc1ccc(Oc2ccccc2)cc1, COc1ccc(S(=O)(=O)Nc2ccc3c(c2)C(=O)N([C@@H](C)CO)C[C@H](C)[C@H](CN(C)Cc2ccc(Oc4ccccc4)cc2)O3)cc1, COc1ccc(S(=O)(=O)Nc2ccc3c(c2)C(=O)N([C@@H](C)CO)C[C@H](C)[C@@H](CN(C)Cc2ccc(C(F)(F)F)cc2)OCCCC[C@@H](C)O3)cc1, COc1ccc(S(=O)(=O)Nc2ccc3c(c2)C(=O)N([C@@H](C)CO)C[C@@H](C)[C@H](CN(C)Cc2ccc(Oc4ccccc4)cc2)O3)cc1, C[C@@H]1CN([C@H](C)CO)C(=O)c2cc(N(C)C)ccc2O[C@H]1CN(C)C(=O)Nc1ccc(F)cc1, C[C@H]1CN([C@@H](C)CO)C(=O)c2c(c3ccccc3n2C)-c2ccccc2CO[C@@H]1CN(C)Cc1ccc2c(c1)OCO2, C[C@H]1CN([C@@H](C)CO)C(=O)c2cc(C#CCN(C)C)cnc2O[C@H]1CN(C)S(=O)(=O)c1ccccc1, C[C@H](CO)N1C[C@H](C)[C@H](CN(C)CC2CCCCC2)Oc2ccc(NS(=O)(=O)c3ccc(Cl)cc3)cc2CC1=O, Cc1cccc(-c2ccc([C@@H]3[C@@H](CO)N4CCCCN(S(=O)(=O)c5ccccc5F)C[C@H]34)cc2)c1, Cc1ccc(S(=O)(=O)N[C@H]2CC[C@@H](CCn3cc(C(C)C)nn3)O[C@H]2CO)cc1, C[C@@H]1CN([C@@H](C)CO)C(=O)c2c(c3ccccc3n2C)-c2ccccc2CO[C@@H]1CN(C)Cc1cccc(O)c1, CC(C)CC#Cc1ccc2c(c1)O[C@H](CN(C)C(=O)C1CCCCC1)[C@@H](C)CN([C@@H](C)CO)S2(=O)=O, C[C@H]1CN([C@@H](C)CO)C(=O)Cc2cc(NC(=O)CCCCCC(=O)Nc3ccccc3N)ccc2O[C@H]1CN(C)Cc1ccc(Oc2ccccc2)cc1, C[C@@H]1CN([C@H](C)CO)C(=O)c2cc(NC(=O)CCC(F)(F)F)ccc2O[C@@H](C)CCCCO[C@@H]1CN(C)Cc1ccc(C(F)(F)F)cc1, CC(C)CC#Cc1ccc2c(c1)O[C@H](CN(C)C(=O)C1CCCCC1)[C@@H](C)CN([C@H](C)CO)S2(=O)=O, C[C@H](CO)N1C[C@H](C)[C@@H](CN(C)S(=O)(=O)c2ccc(F)cc2)Oc2cc(C#Cc3ccc(F)cc3)ccc2S1(=O)=O, O=C(C[C@H]1CC[C@H]2[C@@H](COC[C@@H](O)CN2S(=O)(=O)c2cccc(Cl)c2)O1)Nc1ccc(-c2ccccc2)cc1, O=C(C[C@H]1C[C@@H]2c3cc(NC(=O)C4CCC4)ccc3O[C@@H]2[C@@H](CO)O1)NCc1ccc(-c2ccccc2)cc1, C[C@@H](O)C#Cc1ccc([C@H]2[C@H](CO)N3CCCCN(CC4CC4)C[C@@H]23)cc1, C[C@H](CO)N1C[C@H](C)[C@H](CN(C)Cc2cccc(C(F)(F)F)c2)OCc2ccccc2-c2ccccc2C1=O

Source: PubChem BioAssay AID720597 (Broad Institute, 2013)
